# Test results reported in ChEMBL document CHEMBL3988442, “University of Dundee, Small-Polar-MMV Screening Library” (2021).
# In all, about 38,000 compounds went through this assay and about 1,200 (3.2%) showed an effect of 50% or more. The median lay at about -58%. For the sample, strong results were picked, then their nearest neighbours and some compounds at random.
# System: Plasmodium falciparum
# Test: Calibr Malaria Delayed Death Assay SOP
# Type: functional, organism-based
# Set-up: scale not given: in the data most compounds retested in dose-response had high values
# Conditions: concentration 4.99e-06 (unit not given; other assays of the set use mol/L)
row,Compound,Percent Effect
1,CCSc1ccccc1C(=O)NCCN1CCC(c2cccs2)CC1,28.22%
2,Cc1cc(N2CCCN(CCc3ccccc3)CC2)ccn1,86.4%
3,CC1CN(C)c2ccccc2CN1C(=O)c1cc(C#N)cn1C (centres undefined),-35.84%
4,CCC(CO)N(Cc1ccsc1)Cc1cccc(O)c1 (centres undefined),67.4%
5,O=C(O)C(F)(F)F.O=C(c1ccoc1)N1CCOC2(COCCN(CC3CC3)C2)C1 (centres undefined),-22.12%
6,CN(C)C[C@@H]1CN(Cc2ccccc2C#N)C[C@@H]1CO,-49.24%
7,COc1ccccc1CNc1c(N2CCN(C(C)=O)CC2)c(=O)c1=O,-13.77%
8,Cc1nn(CC(C)C)c(N(C)C)c1CNCc1ccc(CO)c(F)c1,-6.96%
9,Cn1ccnc1CN1CCCN(C(=O)c2ccc(Cl)o2)CC1,-26.42%
10,COc1ccc(S(=O)(=O)NCC(c2cccn2C)N(C)C)c(C)c1 (centres undefined),47.32%
11,CC(C)N1[C@H](Cn2cccn2)C[C@@H]2CN(Cc3ccoc3)CC[C@@H]21.O=C(O)C(F)(F)F.O=C(O)C(F)(F)F.O=C(O)C(F)(F)F,39.12%
12,O=S(=O)(NCC(O)c1ccoc1)c1ccc(Br)s1 (centres undefined),-179.3%
13,COc1ccc(C)nc1NC(=O)CCc1c(C)nn(C)c1C,-87.92%
14,CCN(CC)C1CCN(C(=O)NCc2c(C)noc2C)CC1,-63.79%
15,CCN1CCN(C2CCN(Cc3nnc(C4CC4)o3)CC2)C1=O,-106.8%
16,O=c1[nH]nc2c(S(=O)(=O)N3CCOCC3)cccn12,-183.8%
17,CC(C)C[C@H](N)C(=O)N1CCSc2ccccc2C1.Cl,47.22%
18,CCC(CO)N(CC=C(C)C)Cc1ccsc1 (centres undefined),20.66%
19,CC(C)N(C)Cc1cnc2n1CCN(C(=O)c1cccs1)C2,60.68%
20,Cc1ccc(CNC(c2ccc(F)cc2)c2nccn2C)o1 (centres undefined),-33.59%
21,Cc1cc(NC(=O)CN2CCCC2c2noc(C(C)C)n2)no1 (centres undefined),-88.6%
22,CCN1CCC2(CC1)CC(NC(=O)c1c[nH]cn1)c1ccccc1O2 (centres undefined),-75.27%
23,CC(Nc1nc(-c2ccccc2)nc2c1CCNCC2)c1cccnc1 (centres undefined),90.56%
24,c1ccc(CCCN2CC(n3cccn3)C2)cc1,-65.67%
25,CC1CCN(C(=O)c2cnc3cc(C(=O)N(C)C)n(C)c3c2)CC1,-87.49%
26,CC(=O)NCCCNCc1ccc(Cl)c2cccnc12,-40.58%

row,Compound,Percent Effect
1,CN(Cc1ccncc1)Cc1nccn1Cc1ccccc1,-44.2%
2,Cc1nc(CN2CCC3(C2)CN(Cc2ccco2)C3)cs1,1.617%
3,Cc1nc(C)n(CC2CCCN(Cc3ncc(C(C)(C)C)o3)C2)n1 (centres undefined),-87.32%
4,CC[C@H]1CN2CC[C@H]1C[C@@H]2CNCc1ccc2c(c1)OCO2,60.86%
5,Cc1cc(CN2CCN(c3ccnc(-c4ccccc4)n3)CC2)no1,-117.2%
6,CSc1ccc2c(C)cc(N[C@@H](C)CO)nc2c1,13.21%
7,N#CCCN(CCN1CCOCC1)Cc1ccc(F)c(Br)c1,50.69%
8,Cc1cc(C[C@@H]2CCC[C@H]2NCc2c[nH]nc2-c2ccccc2)on1.O=C(O)CC(O)(CC(=O)O)C(=O)O,55.35%
9,CC1CCC(NS(=O)(=O)CC(=O)NCC2CCC2)CC1 (centres undefined),-74.87%
10,CCc1ccc(S(=O)(=O)N2CCCC(c3ncc[nH]3)C2)s1 (centres undefined),13.27%
11,CC(NCCCN1CCCC1=O)c1cc(Br)ccc1F (centres undefined),40.27%
12,Cc1ccc(S(=O)(=O)N(CC(N)=O)CC(C)C)cc1C,-27.83%
13,Cc1ccc(CN2C[C@@H](c3ccccc3)[C@@]3(CCNC3=O)C2)o1,-6.391%
14,Cc1nc(N2CCCC2)ncc1C(=O)Nc1ccc(Br)cc1,-75.85%
15,CSc1nccn1-c1cccc(C(=O)NCCN2CCS(=O)(=O)CC2)c1,-149.1%
16,CC(O)CN1CCC(CN(C)CC(=O)NC(C)C)CC1 (centres undefined),-132.6%
17,COCCN(C)c1nc(-c2ccncc2)nc2c1CCN(C(C)=O)C2,-64.34%
18,CC1CN(C)CCN1C(=O)c1ccn(-c2ccc(F)cc2)n1 (centres undefined),-53.04%
19,CCc1nc(CC(=O)N2CCCC2c2c(C)nn(C)c2OC)cs1 (centres undefined),-39.25%
20,Cn1ncc2c(=O)[nH]c(CN3CCCC3c3cccs3)nc21 (centres undefined),-14.29%
21,CN1CCC(N(Cc2ccco2)S(=O)(=O)c2cc(Br)ccc2Br)CC1,75.01%
22,CC(C)(C)c1noc(CCC(=O)N2CCN(Cc3ccc(Cl)s3)CC2)n1,-118.6%
23,Cc1c(CN2CCCC(C(=O)Nc3ccccc3)C2)cc(C#N)n1C (centres undefined),39.8%
24,Cc1ccc(C(C)(O)CNC(=O)CCn2ccnc2C(C)C)o1 (centres undefined),-68.59%
25,CC(C)c1cc(NC(=O)CN2CCC(N3CCCCC3)CC2)on1,-41.68%
26,Cc1cccc(NC(=O)N2CC(C(=O)NC(C)C)C3(CCOCC3)C2)c1 (centres undefined),-4.046%

row,Compound,Percent Effect
1,COc1ccccc1CCNC(=O)N1CCC(n2cncn2)CC1,-50.18%
2,COC(=O)c1c(C(F)(F)F)cnc(OC)c1Cl,-7.4%
3,Cc1ccc([C@]2(O)CC[C@H]3CN(Cc4ccc(Cl)cc4Cl)C[C@H]32)nc1,64.98%
4,CC(=O)NC1CCN(c2nc(N)nc3c2CCCC3)C1 (centres undefined),-119.8%
5,O=C(Cn1ccc2ccc(Br)cc21)NC[C@@H]1CCCN2CCCC[C@H]12,78.77%
6,c1coc(CN2CCc3ncnc(C4CCOC4)c3CC2)c1 (centres undefined),-48.34%
7,Cn1ccnc1CN1CCC(Cn2cc(-c3ccncc3)nn2)CC1,-74.11%
8,CCc1ncc(C(=O)NC(C)(C)C(=O)OC)s1,-64.84%
9,NC(=O)C(NC(=O)COC1CCCC1)c1ccccc1 (centres undefined),-14.18%
10,CC(C)Oc1ccccc1NC(=O)N1CCC(n2cncn2)CC1,-58.88%
11,Cc1cc(NS(=O)(=O)c2cccs2)ccc1-n1cccc1C(=O)O,-24.74%
12,CN(C)C(=O)CCc1cncc(C2CCCN2Cc2ccccn2)n1 (centres undefined),-28.93%
13,CC(C)n1c(=O)c2ccccc2n(CCN(C)C)c1=O.Cl,33.53%
14,Cc1cccc(-n2cc(CNc3ncnc4c3CCNCC4)cn2)c1,12.81%
15,C=C(C)CN1CCN(CCC(=O)Nc2ccccc2C(N)=O)CC1,11.76%
16,CCn1c(C)cc(C(=O)N2CCC(Nc3ccc(C)nn3)CC2)c1C,-49.09%
17,CC(C)(C)n1ncc2c1NC(=O)CC2c1c(F)cccc1F (centres undefined),-175.8%
18,CC(C)CN1CCC(NCCNc2cccnc2)CC1,78.75%
19,O=C(NCC1(O)CCSC1)c1cccc(-n2cccn2)c1 (centres undefined),-128.5%
20,O=C(O)C(F)(F)F.O=C(O)C(F)(F)F.OCCN1CC2(CCN(c3ccccc3)C2)C1,61.64%
21,Cc1nc2c(c(NC3CC3)n1)CCN(C(=O)CCc1cccnc1)CC2,-33.43%
22,Cc1cnc(N2CCC3(CCN(CC4CC4)C3=O)CC2)nc1,-170.6%
23,O=C(COCC1CC1)Nc1ncccc1I,-99.18%
24,Cn1cc(CNCCNC(=O)Cc2ccccc2)c(-c2cccnc2)n1,7.378%
25,COC(=O)CC(c1ccc(O)c(Cl)c1)c1oc(C)cc(=O)c1O (centres undefined),-28.31%
26,CCCS(=O)(=O)N1CCOC2(CCCN(Cc3ccccn3)C2)C1.O=C(O)C(F)(F)F (centres undefined),-25.77%

row,Compound,Percent Effect
1,CCc1cnc(C)nc1N1CCC(Cc2cccc(C(=O)O)c2)C1 (centres undefined),-30.8%
2,Cc1cccc(CS(=O)(=O)NCc2nn(C)c3c2COCC3)c1,-48%
3,Cc1nc(N2CCCC2)nc2c1CN(C(C)C)CC2.O=C(O)C(F)(F)F,-39.09%
4,Cc1cc(Br)ccc1NCc1ccc(C(=O)N(C)C)[nH]1,-35.81%
5,O=C(NCCc1ccncc1)[C@H]1C[C@@H]2CCN(c3nncs3)C[C@H]2O1,-93.92%
6,CCC(N)C(=O)N1CCC(OCc2ccc(Cl)c(Cl)c2)CC1.Cl (centres undefined),65.86%
7,CCOC(=O)Cc1csc(NC(=O)c2cc(=O)c(OC)c[nH]2)n1,-55.6%
8,CN1CCN(C(=O)C2CN(Cc3cc4ccccc4o3)CCN2)CC1 (centres undefined),-105.5%
9,OCC1COCCN(Cc2cc(C3CCCCC3)no2)C1 (centres undefined),-120.4%
10,CN(Cc1cccc(C#N)c1)c1ncc(C(N)=O)cc1Cl,-70.4%
11,CCOc1cccc(CNc2ccccc2C(F)(F)F)c1O,-100.4%
12,COc1ccc(C(C)N2CCC(CO)CC2)cc1Cl (centres undefined),-19.12%
13,COc1ccccc1C(C)NC(=O)NCCC(=O)NC1CCCCC1 (centres undefined),-102.7%
14,CS(=O)(=O)N1C[C@@H]2COC[C@]2(COCC(=O)N2CCCC2)C1,-14.15%
15,CC(C)CN1C(=O)CC[C@]12CC[C@@H](NC(=O)NCc1cccnc1)CC2.O=C(O)C(F)(F)F,-179.5%
16,CCc1nc(CCNC(=O)Nc2cccc(C(=O)NC)c2C)cs1,-100.3%
17,COc1cccc([C@@H]2CCN(Cc3c[nH]c(C)n3)C[C@H]2O)c1,-37.12%
18,COc1nccnc1-c1cc(NC2CCCC2)nc2[nH]ccc12,19.53%
19,NCc1ccc(Oc2cccc(Cl)c2Cl)cc1,19%
20,N#CC1COCCN1C(=O)c1ccc2[nH]cnc2c1 (centres undefined),-106.6%
21,CCOCc1nc2c(c(NC(CC)c3cccnc3)n1)CCNCC2 (centres undefined),-63.2%
22,CN1CCN(C(=O)c2cc3sccc3n2Cc2ccccc2F)CC1,29.89%
23,Cc1noc(C(C)C)c1C(=O)NCC(c1ccsc1)N(C)C (centres undefined),17.17%
24,CNC(=O)COC(=O)c1ccn(-c2ccc(Cl)c(Cl)c2)n1,-33.36%
25,Cc1ccc(NC2CCN(C(=O)COc3cccc(F)c3)CC2)nn1,-0.3434%
26,Cc1ccc(CNC(=O)CN(C)CC2CCN(CCO)CC2)s1,-11.16%
